Experimental data taken from PubChem BioAssay.
Activity calls are given as the source filed them.

Columns and labels:
[1] = tested on: Plasmodium falciparum Sir2 (PF13_0152, Sir2A); assay: Plasmodium falciparum Sir2A binding compounds – biochemical, small-molecule microarray, 635 nm fluorescence, primary screen (AID 1098); conditions: fluorescence 635 nm, higher = more signal;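 note: score merges spot fluorescence intensity with its signal-to-noise ratio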
[2] = probe aDKK1 binding to arrayed compounds – biochemical, biotinylated probe, 635/667 nm fluorescence, primary screen (AID 1099); conditions: small-molecule microarray, higher = more signal;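 note: score merges 667nm spot fluorescence with signal to noise across triplicate slides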
[3] = probe aCHRDL2 binding to arrayed compounds – biochemical, biotinylated probe, 635/667 nm fluorescence, primary screen (AID 1100); conditions: small-molecule microarray, higher = more signal
[4] = change in splice reporter luminescence, either direction, cell-based, HEK293, spliceosome inhibition project, primary screen (AID 1101); conditions: HEK293 splicing luciferase reporter, 24 h, higher = more signal, called active from +8 up or from −8 down;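 note: HEK293 cells carrying a splicing-competent luciferase reporter gene; test concentration not given here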
[5] = molecular target: Fibroblast growth factor 10 (Homo sapiens) (UniProt O15520); assay: compounds binding fibroblast growth factor 10 – biochemical, small-molecule microarray, 635 nm fluorescence, primary screen (AID 1102); conditions: FGF10 binding, fluorescence 635 nm, higher = more signal
[6] = tested on: glycogen synthase kinase-3 (GSK3A per assay name; protocol says GSK3B); assay: compounds binding glycogen synthase kinase-3 – biochemical, small-molecule microarray, 635 nm fluorescence, GSK3A, primary screen (AID 1103); conditions: fluorescence 635 nm, higher = more signal; note: the record names both GSK3A and GSK3B
[7] = molecular target: Epidermal growth factor receptor (Homo sapiens) (UniProt P00533); assay: compounds binding epidermal growth factor receptor – biochemical, small-molecule microarray, 635 nm fluorescence, primary screen (AID 1104); conditions: EGFR binding, higher = more signal;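 note: score merges 667 nm emission intensity with spot signal to noise over triplicate slides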
[8] = molecular target: Follistatin-related protein 3 (Homo sapiens) (UniProt O95633); assay: compounds binding follistatin-related protein 3 – biochemical, small-molecule microarray, 635 nm fluorescence, primary screen (AID 1105); conditions: FSTL3 binding, higher = more signal;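 note: score merges emission near 667 nm and signal to noise per printed spot across three slides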
[9] = molecular target: Dickkopf-related protein 1 (Homo sapiens) (UniProt O94907); assay: small molecules binding DKK1 protein – biochemical, small-molecule microarray, 635 nm fluorescence scan, primary screen (AID 1106); conditions: higher = more signal;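 note: score merges emission near 667 nm with signal to noise over three replicate slides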
[10] = tested on: Inhibin beta A chain (activin A); assay: small molecules binding activin A – biochemical, small-molecule microarray, 635 nm fluorescence scan, primary screen (AID 1107); conditions: INHBA, higher = more signal;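 note: mouse activin A protein probed at 4.33 µg/mL on printed slides; score merges bound-protein fluorescence near 667 nm with spot signal-to-noise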
[11] = tested on: Human papillomavirus type 1a protein E7 (residues 44-93); assay: small molecules binding HPV E7 44-93 – biochemical, small-molecule microarray, residues 44-93, 635 nm fluorescence, primary screen (AID 1108); conditions: fluorescence 635 nm, higher = more signal;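 note: E7 fragment applied at 1 µg/mL in TBST for 1 h at 4 C; score combines spot fluorescence with its signal to noise ratio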
[12] = hepatitis C replication reporter changes, two-sided – Huh7 cells, luciferase reporter, HCV replication inhibitor project, primary screen (AID 1109); conditions: Huh7 HCV replicon luciferase reporter, 48 h; higher = more signal;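 note: huh7 hepatoma cells harbouring a luciferase neomycin HCV replicon reporter; luciferase luminescence as measure of HCV replicon replication; test concentration not given here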
[13] = molecular target: Left-right determination factor 2 (Homo sapiens) (UniProt O00292); assay: small molecules binding LEFTY2 protein – biochemical, small-molecule microarray, 635 nm fluorescence scan, primary screen (AID 1110); conditions: higher = more signal
[14] = molecular target: Calmodulin-1 (Homo sapiens) (UniProt P0DP23); assay: small molecules binding calmodulin-1 with EGTA – biochemical, small-molecule microarray, Cy5-labelled CALM1, profiling panel (AID 1111); conditions: Cy5-CALM1 binding fluorescence, higher = more signal;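 note: labelled calmodulin applied in Tris saline Tween buffer holding calcium plus EGTA and DTT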
[15] = molecular target: Calmodulin-1 (Homo sapiens) (UniProt P0DP23); assay: small molecules binding Ca-loaded calmodulin-1 – biochemical, small-molecule microarray, Cy5-labelled CALM1, plus calcium, artefact control for SMM control-protein annotation, profiling panel (AID 1112); conditions: Cy5-CALM1 binding fluorescence, higher = more signal;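 note: score merges spot fluorescence with signal to noise from triplicate slides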
[16] = probe aWnt5a binding to arrayed compounds – biochemical, biotinylated probe, 635/667 nm fluorescence, primary screen (AID 1113); conditions: small-molecule microarray, higher = more signal;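 note: score merges 667 nm fluorescence intensity with signal-to-noise per printed feature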
[17] = probe aShh binding to arrayed compounds – biochemical, biotinylated probe, 635/667 nm fluorescence, primary screen (AID 1114); conditions: small-molecule microarray, higher = more signal;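 note: probe is biotin-labelled aShh protein from a stem cell growth factor screen; measures binding of labelled protein to compounds printed on the slide; score merges feature fluorescence at 667 nm with signal-to-noise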
[18] = probe aNog binding to arrayed compounds – biochemical, biotinylated probe, 635/667 nm fluorescence, primary screen (AID 1115); conditions: small-molecule microarray, higher = more signal;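 note: probe is biotinylated aNog protein used at 0.15 µg/mL for 1 h at 4 C; z-score combines 667 nm fluorescence of each spot with its signal to noise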
[19] = molecular target: Torsin-1A-interacting protein 1 (Homo sapiens) (UniProt Q5JTV8); assay: compound microarray binding of lysate hLAP1 – cell lysate, small-molecule microarray, COS7 lysate, 635/667 nm fluorescence, primary screen (AID 1116); conditions: 635 nm fluorescence, higher = more signal
[20] = molecular target: Alpha-bungarotoxin (Bungarus multicinctus) (UniProt P60615); assay: compounds binding labelled alpha-BTX control protein – biochemical, small-molecule microarray, Alexa647 label, 635/667 nm fluorescence, artefact control for SMM control protein annotation, profiling panel (AID 1117); conditions: alpha-BTX-A647 binding fluorescence, higher = more signal
Alpha-bungarotoxin (Bungarus multicinctus), sequence (P60615 whole entry, looked up): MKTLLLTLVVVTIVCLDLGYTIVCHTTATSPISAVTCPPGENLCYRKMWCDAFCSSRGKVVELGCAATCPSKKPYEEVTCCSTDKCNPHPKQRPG

Torsin-1A-interacting protein 1 (Homo sapiens), sequence (Q5JTV8 whole entry, looked up): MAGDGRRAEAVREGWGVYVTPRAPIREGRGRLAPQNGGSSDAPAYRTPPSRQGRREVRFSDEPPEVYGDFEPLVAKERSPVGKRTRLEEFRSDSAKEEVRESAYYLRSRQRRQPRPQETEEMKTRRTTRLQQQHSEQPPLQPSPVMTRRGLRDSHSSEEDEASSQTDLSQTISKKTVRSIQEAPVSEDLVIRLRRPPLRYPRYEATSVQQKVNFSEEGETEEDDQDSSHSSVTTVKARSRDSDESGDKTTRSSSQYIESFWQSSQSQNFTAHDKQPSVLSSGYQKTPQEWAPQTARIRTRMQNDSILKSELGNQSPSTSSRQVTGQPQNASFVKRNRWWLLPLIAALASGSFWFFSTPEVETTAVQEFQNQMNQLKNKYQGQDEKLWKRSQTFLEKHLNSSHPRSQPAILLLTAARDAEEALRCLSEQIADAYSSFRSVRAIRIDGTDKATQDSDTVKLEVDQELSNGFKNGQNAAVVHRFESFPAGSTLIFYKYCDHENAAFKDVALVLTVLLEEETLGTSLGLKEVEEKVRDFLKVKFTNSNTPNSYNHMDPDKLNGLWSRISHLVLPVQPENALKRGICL
Dickkopf-related protein 1 (Homo sapiens), sequence (O94907 whole entry, looked up): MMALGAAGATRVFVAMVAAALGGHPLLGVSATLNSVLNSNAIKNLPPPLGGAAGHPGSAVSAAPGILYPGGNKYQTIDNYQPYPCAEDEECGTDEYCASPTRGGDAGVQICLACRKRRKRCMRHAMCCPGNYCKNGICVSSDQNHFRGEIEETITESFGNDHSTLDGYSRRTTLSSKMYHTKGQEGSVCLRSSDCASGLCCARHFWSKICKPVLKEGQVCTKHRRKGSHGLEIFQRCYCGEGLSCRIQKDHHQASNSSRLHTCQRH
Fibroblast growth factor 10 (Homo sapiens), sequence (O15520 whole entry, looked up): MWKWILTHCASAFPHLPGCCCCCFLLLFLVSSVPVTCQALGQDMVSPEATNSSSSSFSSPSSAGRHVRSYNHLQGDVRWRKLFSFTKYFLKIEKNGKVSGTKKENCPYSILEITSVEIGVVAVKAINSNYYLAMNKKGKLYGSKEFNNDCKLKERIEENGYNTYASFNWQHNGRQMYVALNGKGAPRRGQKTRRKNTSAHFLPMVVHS
Left-right determination factor 2 (Homo sapiens), sequence (O00292 whole entry, looked up): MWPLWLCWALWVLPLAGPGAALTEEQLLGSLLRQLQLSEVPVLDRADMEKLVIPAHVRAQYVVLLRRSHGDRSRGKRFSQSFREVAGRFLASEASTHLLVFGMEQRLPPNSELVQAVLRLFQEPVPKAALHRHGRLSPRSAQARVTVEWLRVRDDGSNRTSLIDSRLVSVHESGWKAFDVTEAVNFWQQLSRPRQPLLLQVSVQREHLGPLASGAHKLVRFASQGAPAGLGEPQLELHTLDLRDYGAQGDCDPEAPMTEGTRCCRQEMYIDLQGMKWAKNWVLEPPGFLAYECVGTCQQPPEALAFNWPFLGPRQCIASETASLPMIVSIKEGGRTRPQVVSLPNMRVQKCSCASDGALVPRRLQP
Epidermal growth factor receptor (Homo sapiens), sequence (P00533 whole entry, looked up): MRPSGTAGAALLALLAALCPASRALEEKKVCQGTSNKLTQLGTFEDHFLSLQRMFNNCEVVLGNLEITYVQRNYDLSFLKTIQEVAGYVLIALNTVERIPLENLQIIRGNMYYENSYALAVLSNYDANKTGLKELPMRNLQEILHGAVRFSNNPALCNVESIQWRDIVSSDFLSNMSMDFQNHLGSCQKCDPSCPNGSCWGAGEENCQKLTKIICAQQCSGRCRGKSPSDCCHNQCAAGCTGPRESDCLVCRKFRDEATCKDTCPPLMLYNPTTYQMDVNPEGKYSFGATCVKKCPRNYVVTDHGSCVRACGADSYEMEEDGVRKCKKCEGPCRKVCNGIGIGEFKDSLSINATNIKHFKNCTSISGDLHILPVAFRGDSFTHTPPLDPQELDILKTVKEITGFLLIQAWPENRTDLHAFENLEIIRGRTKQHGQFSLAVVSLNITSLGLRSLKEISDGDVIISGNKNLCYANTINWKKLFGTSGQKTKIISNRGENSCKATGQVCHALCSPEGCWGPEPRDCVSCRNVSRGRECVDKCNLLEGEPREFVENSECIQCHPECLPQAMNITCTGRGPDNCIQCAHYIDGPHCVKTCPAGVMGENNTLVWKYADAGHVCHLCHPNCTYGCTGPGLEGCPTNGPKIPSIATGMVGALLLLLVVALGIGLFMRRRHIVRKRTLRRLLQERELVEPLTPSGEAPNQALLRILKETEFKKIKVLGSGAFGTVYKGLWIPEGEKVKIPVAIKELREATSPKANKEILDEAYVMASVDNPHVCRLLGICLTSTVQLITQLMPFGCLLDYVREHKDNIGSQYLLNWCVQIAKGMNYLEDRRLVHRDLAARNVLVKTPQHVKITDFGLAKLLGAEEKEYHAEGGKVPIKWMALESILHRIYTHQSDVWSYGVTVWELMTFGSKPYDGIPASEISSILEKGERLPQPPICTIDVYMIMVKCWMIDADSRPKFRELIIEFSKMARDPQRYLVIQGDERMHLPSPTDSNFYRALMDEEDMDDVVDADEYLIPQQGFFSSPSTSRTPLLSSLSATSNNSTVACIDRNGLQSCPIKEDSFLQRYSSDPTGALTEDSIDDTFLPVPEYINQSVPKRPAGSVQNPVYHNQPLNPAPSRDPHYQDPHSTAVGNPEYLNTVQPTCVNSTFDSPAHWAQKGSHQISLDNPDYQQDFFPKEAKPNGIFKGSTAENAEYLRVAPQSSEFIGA
Follistatin-related protein 3 (Homo sapiens), sequence (O95633 whole entry, looked up): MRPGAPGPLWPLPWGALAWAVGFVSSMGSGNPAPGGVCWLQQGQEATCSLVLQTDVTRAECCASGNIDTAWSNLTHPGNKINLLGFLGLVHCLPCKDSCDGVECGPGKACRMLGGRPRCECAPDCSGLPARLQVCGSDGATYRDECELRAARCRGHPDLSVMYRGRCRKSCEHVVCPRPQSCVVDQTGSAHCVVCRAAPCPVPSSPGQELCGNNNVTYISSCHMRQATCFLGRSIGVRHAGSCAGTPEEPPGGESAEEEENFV

| Compound | composite z-score [1] | composite z-score [2] | composite z-score [3] | z-score [4] | composite z-score [5] | composite z-score [6] | composite z-score [7] | composite z-score [8] | composite z-score [9] | composite z-score [10] | composite z-score [11] | z-score [12] | composite z-score [13] | composite z-score [14] | composite z-score [15] | composite z-score [16] | composite z-score [17] | composite z-score [18] | composite z-score [19] | composite z-score [20] |
| --- | --- | --- | --- | --- | --- | --- | --- | --- | --- | --- | --- | --- | --- | --- | --- | --- | --- | --- | --- | --- |
| COc1cc([C@@H]2N[C@H](C(=O)O)Cc3c2[nH]c2ccccc32)cc(OC)c1OC | 0.175 | -0.0572 | -0.272 | -0.526 (inactive) | 0.644 | 0.167 | 0.3 | 0.508 | 0.977 | -1.7 | 0.297 | -0.0056 | 0.649 | -0.0344 | -0.494 | -0.0328 | -0.221 | 0.0374 | 0.0517 | 0.441 |
| COc1ccc(CCNC(=O)[C@@]2(c3ccc([N+](=O)[O-])cc3)CC(=O)N(C(C)C)[C@@H]2c2ccc(CO)cc2)cc1 | 1.25 | 0.716 | 1.24 | -0.58 (inactive) | -0.787 | -0.767 | -1.57 | -1.67 | -1.43 | -0.445 | 0.0008 | -0.309 | -1.6 | -0.63 | -0.0462 | -0.129 | 0.0557 | 0.132 | 0.228 | -0.631 |
| Cc1ccc(N2C(=O)c3ccccc3[C@](C)(C(=O)O)[C@@H]2c2ccc(CO)cc2)nc1 | -0.445 | -0.322 | 0.365 | 0.763 (inactive) | -0.883 | -1.45 | -2.18 | -1.21 | -0.967 | -0.292 | -2.5 | 0.0767 | -1.64 | 0.202 | 0.823 | -0.304 | 0.608 | -0.459 | -0.415 | -0.666 |
| [N-]=[N+]=NCc1ccccc1C[C@]1(C(N)=O)N=C(c2ccc(OCCCO)cc2)O[C@H]1c1ccccc1CN=[N+]=[N-] | 1.49 | 1.51 | 1.29 | -1.63 (inactive) | 0.72 | 0.265 | -0.37 | 0.186 | -0.9 | 1.41 | 0.842 | -2.34 | -0.854 | 1.98 | 1.12 | 0.0286 | 0.84 | 0.653 | 1.32 | 1.56 |
| COCCOC(=O)N1C(=O)[C@@]2(c3cc(C#CC4(O)CCCCCC4)ccc31)[C@H](C(=O)N1CCCCCCC1)[C@H]1C(=O)O[C@H](c3ccccc3)[C@H](c3ccccc3)N1[C@@H]2c1ccc(O)cc1 | 1.26 | 2.22 | 1.55 | -0.0148 (inactive) | 0.808 | 1.11 | 0.251 | 1.34 | 0.716 | 1.89 | 0.554 | -0.937 | 0.333 | 1.31 | 0.639 | 0.629 | 1.9 | 2.13 | 3.24 | 1.73 |
| CO[C@H]1COC(=O)CC=C[C@H](C)[C@@H](OC)COC(=O)[C@H](Cc2ccccc2)NC(=O)CC=C[C@@H]1C | 1.49 | -1.1 | -1.86 | -1.34 (inactive) | -0.0885 | 0.344 | 0.514 | 1.22 | 1.96 | 1.72 | -1.64 | -0.74 | 1.12 | -1.67 | -3.12 | -0.144 | -0.11 | -0.537 | -0.272 | -1.24 |
| O=C1c2ccccc2[C@](Cc2ccccc2I)(C(=O)O)[C@H](c2ccc(CO)cc2)N1C1CCCCC1 | 1.31 | 0.94 | 1.05 | -1.32 (inactive) | 1.28 | 1.28 | 0.947 | 1.06 | 0.16 | 0.198 | 1.02 | -1.33 | 0.15 | 1.61 | 0.487 | -0.0203 | -0.018 | 0.213 | 1.5 | 1.53 |
| C[C@@H]1CC[C@H]2C(=O)N3CCC[C@H]3C(=O)N2[C@H]1c1ccc(Br)cc1 | 0.654 | -0.178 | -0.439 | -0.931 (inactive) | 0.125 | 0.267 | 0.0436 | 0.0529 | 0.526 | 0.38 | 0.175 | 0.673 | 0.267 | -0.243 | -0.558 | -0.212 | -0.0769 | -0.307 | 0.324 | -0.179 |
| CCOC(=O)C[C@H]1[C@H](OC(=O)c2ccccc2-c2ccccc2)[C@@H](NC(=O)c2ccc(-c3ccccc3)cc2)c2cc(OCCCO)ccc2N1C(=O)Cc1ccc(OC)cc1 | -0.0957 | -0.394 | -0.44 | -0.288 (inactive) | 0.295 | -0.189 | 0.147 | 0.38 | 0.428 | 0.701 | 0.295 | -2.04 | 0.462 | -0.203 | -0.499 | -0.111 | -0.0626 | -0.31 | -0.0098 | 0.322 |
| C=CCC(OC(C)=O)[C@@H]1[C@@H](N(Cc2ccc(-c3cccc(C(F)(F)F)c3)o2)C(=O)Cc2ccc(F)cc2)c2cc(OCCCO)ccc2N1C(=O)c1ccc(-c2ccccc2)cc1 (stereo not given in full) | 0.18 | -0.0567 | 0.494 | -0.291 (inactive) | -0.204 | -0.847 | -0.736 | -0.198 | -0.0679 | 1.32 | -0.741 | -0.583 | -0.689 | -0.679 | 0.671 | -0.154 | 0.0899 | 0.172 | 0.14 | -0.227 |
| CO[C@@H]1COC(=O)CC=C[C@@H](C)[C@H](OC)COC(=O)CC=C[C@H]1C | 0.816 | -0.628 | -1.4 | 0.161 (inactive) | 0.262 | 0.103 | 0.346 | 0.953 | 1.84 | 1.8 | -0.255 | 0.353 | 0.599 | -0.888 | -1.49 | -0.24 | 0.0796 | 0.563 | -0.176 | -0.587 |
